High-throughput results from PubChem BioAssay.
Hits are enriched below; roughly 21% of the tested compounds scored in any of these assays.
Cycloheximide cs: affects cycloheximide protein synthesis inhibition readout, counter-screen; cell reporter, cycloheximide protein synthesis inhibition counterscreen; max response, %; 300,000 compounds, 12% hits; in the data active = max response mostly above about 13%, no sharp cut-off; inactive = mostly below about 14%; note: read at 38.3 µM for the half of the compounds with a filed dose; 0% is about no effect
Pf growth 96h: inhibits malaria parasite growth, 96 h | P. falciparum luciferase reporter growth, 96 h | Potency, µM (series often up to 28.7 µM), inactives show at the top dose activity change, negative = inhibition, hits mostly inhibitors | 320,000 compounds, 6.9% hits | AID 504834; note: potency is the fitted concentration of half-maximal effect; % is set by controls: 0 for no effect and ±100 for the full control effect
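Two-generation exposure (96 h) targets delayed-death phenotype. Reporter parasites carrying integrated firefly luciferase, in red cells at 2% hematocrit and 0.05% parasitemia final, kept at 37 C, 5% CO2; luminescence loss indicates inhibition.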
Shiga inhibitor: inhibitors of Shiga toxin in Vero cells; Vero cells, Shiga toxin protein synthesis inhibition reporter; inhibition, % at 38.7 µM; 290,000 compounds, 9.2% hits; in the data active = inhibition mostly above about 28%, no sharp cut-off; inactive = mostly below about 43%; note: 0% is about no effect
NS1 function inh: influenza NS1 inhibition. AID 2326. Potency, µM (series often up to 46.1 µM), for inactives: at the top dose activity, positive = more growth. 270,000 compounds, 0.4% hits; calls by dose curve; note: potency is the fitted concentration of half-maximal effect; actives are rising curves; nearly all actives have a fitted effect of over 50% in size
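In this qHTS, NS1 from influenza A is expressed in budding yeast, where it slows growth. Cells are switched from glucose to 2% galactose medium (pH 6.0, -URA), treated with compound, and growth recovery is read at OD600.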
Pf growth 48h: inhibits P. falciparum growth in the first generation, 48 h; P. falciparum luciferase growth in erythrocytes, 48 h; Potency, µM (highest dose often 28.7 µM), inactives show at the top dose activity change, negative = inhibition, most hits filed as inhibitors; 310,000 compounds, 5.9% hits; note: potency is the fitted concentration of half-maximal effect; % is set by controls: 0 for no effect and ±100 for the full control effect
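Cell-based growth assay: transgenic P. falciparum expressing firefly luciferase, cultured in red cells within RPMI 1640 containing 0.5% w/v Albumax, 24 mM bicarbonate and gentamycin. A drop in luciferase activity indicates inhibition.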
Active calls of the source: *; u = inconclusive; x = no result given. Unless noted, calls come from the whole dose curve; as a rule, active = well fitted inhibition curve with a large enough effect; inconclusive = small, poorly fitted or top-dose-only effect, or another doubt; inactive = no such curve, though single readings can be large or run the other way.

SMILES | Cycloheximide cs | Pf growth 96h | Shiga inhibitor | NS1 function inh | Pf growth 48h
COc1ccccc1NS(=O)(=O)c1cccc(NC(=O)c2cc3ccccc3oc2=O)c1 | 60* | 0% | 87* | 11% | 40%
Cc1cc(Br)ccc1-n1[nH]c(C)c(C=Nc2cccc3nsnc23)c1=O | -1 | 20% | -6 | x | 8%
CCCn1nnc(NC(=O)c2cc(Br)cc(Br)c2OC)n1 | -7 | -11% | -8 | -89% | 9%
COc1cccc2c(=O)n(CC(=O)NC3CCCCC3)ccc12 | 9.8* | 21% | 5 | -7% | 20%
CCn1c(SCC(=O)O)nnc1C1CCCCC1 | -2 | x | 32 | -3% | 9%
Cc1ccc(NC(=O)/C(C#N)=C(\N)C(Cl)(Cl)Cl)nc1 | 38* | -8% | 76* | x | 208%
Cc1cnc(NC(=O)c2ccc3ncsc3c2)s1 | x | -66% | x | x | 111%
O=S(=O)(NCc1ccccc1)c1ccccc1Br | 6 | -23% | -16 | -5% | -5%
COc1ccc(/C=C(/NC(=O)c2cccs2)C(=O)NC(C)(C)C)cc1OC | -3 | 9.3µM* | x | -8% | 11%
CCCCCCCCC(=O)Nc1cc(C)ccc1OC | -2 | u | 4 | -5% | 10µM*
Cc1[nH]c2ccccc2c1C(O)CN1CCC2(CC1)OCCO2 (configuration not stated) | -2 | 10% | -2 | 0% | -7%
CCCCNC(=O)NNC(=O)c1cc(C)on1 | 4 | 21% | 21 | -5% | 18%
COc1cccc(C(=O)CC(=O)C(=O)Nc2cc(OC)c(OC)c(OC)c2)c1 | 1 | u | -5 | 1% | x
O=C(CCl)N(c1ccccc1)C1CCCCC1 | -6 | 13µM* | -26 | x | 10µM*
CC[C@H](C)[C@H](NC(=O)[C@H](CO)NC(=O)[C@H](CC(C)C)NC(=O)[C@@H]1CCCN1C(=O)[C@@H]1CCCN1C(=O)[C@H](CC(=O)O)NC(=O)[C@@H](N)CC(=O)O)C(=O)N[C@@H](CC(=O)O)C(=O)N[C@@H](CC(C)C)C(=O)N[C@H](C(=O)N[C@@H](Cc1ccccc1)C(=O)N[C@@H](Cc1cnc[nH]1)C(=O)N[C@@H](CC(C)C)C(=O)N[C@@H](CC(C)C)C(=O)N[C@@H](CCCNC(=N)N)C(=O)N[C@H](C(=O)N[C@@H](CC(C)C)C(=O)N[C@@H](CC(C)C)C(=O)N[C@@H](CCC(=O)O)C(=O)N[C@@H](CC(C)C)C(=O)N[C@@H](C)C(=O)N[C@@H](CCCNC(=N)N)C(=O)N[C@H](C(=O)N[C@@H](CCC(N)=O)C(=O)N[C@@H](CO)C(=O)N[C@@H](CCC(N)=O)C(=O)N[C@@H](CCCNC(=N)N)C(=O)N[C@@H](CCC(=O)O)C(=O)N[C@@H](CCCNC(=N)N)C(=O)N[C@@H](C)C(=O)N[C@@H](CCC(=O)O)C(=O)N[C@@H](CCC(N)=O)C(=O)N[C@@H](CC(N)=O)C(=O)N[C@@H](CCCNC(=N)N)C(=O)N[C@H](C(=O)N[C@H](C(=O)N[C@@H](Cc1ccccc1)C(=O)N[C@@H](CC(=O)O)C(=O)N[C@@H](CO)C(=O)N[C@H](C(N)=O)C(C)C)[C@@H](C)CC)[C@@H](C)CC)[C@@H](C)O)[C@@H](C)O)[C@@H](C)O | 13 | x | -7 | x | x
COCCCNC(=S)N1CCN(c2ccccc2)CC1 | -4 | 20% | 9 | x | 0%
Cc1ccc(/C=C/c2nc3ccccc3s2)s1 | 24* | x | 29 | -4% | 75%
Cc1ccc(NCCC(=O)c2cccc([N+](=O)[O-])c2)c(C)c1 | 35* | 10% | 0 | -36% | 4%
CN(C)c1cc[n+](Cc2c(Cl)cccc2Cl)cc1 | -5 | 0.37µM* | -6 | 10% | 4.7µM*
Cc1c(Cl)cccc1NC(=O)c1ncn[nH]1 | -1 | 27% | -6 | -3% | 3%
O=C(O)c1cccc(N2C(=O)c3cc([N+](=O)[O-])cc4cc([N+](=O)[O-])cc(c34)C2=O)c1 | -4 | -9% | -6 | u | u
O=C(O)CCc1ccc(-c2ccccc2)o1 | 15* | 16% | 6 | -46% | 22%
COC(=O)c1sccc1NC(=O)Cc1ccc(Br)cc1 | 26* | 31% | 32* | x | -4%
N#Cc1ccc(C(=O)Nc2ccn(-c3ccccc3)n2)cc1 | -2 | u | -1 | -13% | u
CCOc1ccc2nc(NC(=O)C(NS(=O)(=O)c3cccs3)C(C)C)sc2c1 (configuration not stated) | -3 | u | -1 | 1% | 0%
SMILES | Cycloheximide cs | Pf growth 96h | Shiga inhibitor | NS1 function inh | Pf growth 48h
C=CCn1c(SCCCc2ccccc2)nc2c1c(=O)[nH]c(=O)n2C | -2 | 4.1µM* | -9 | -70% | u
CC(=O)c1cc(NC(=O)c2ccc(C)cc2)c(=O)oc1C | 28 | 112% | 72* | -2% | 105%
Cc1ccccc1-n1ncc2c1CC(C)(C)CC2NC(=O)C1CCC1 (configuration not stated) | 18 | 14% | -2 | -10% | u
CC(C)CC(=O)Nc1c2c(nn1-c1ccc(F)cc1)CS(=O)C2 (configuration not stated) | 24* | 22% | 19 | -8% | u
O=C(c1ccc(-c2nc3ccccc3s2)s1)N1CCOCC1 | -2 | 74% | -4 | x | 30%
OCCC1CN(Cc2cccnc2)CCN1CCc1ccccc1 (configuration not stated) | 12 | 9.3µM* | 2 | -1% | -11%
O=C(CSc1nc(-c2ccccc2)ns1)NCC1CCCO1 (configuration not stated) | 45* | 40% | 65* | -5% | 30%
